The source of these data is PubChem BioAssay.

The nature of the assay: viability loss with induced miR-34 in A549 – imaging, A549 dox-inducible miR-34, nuclei and caspase counts, primary screen (AID 1347080). Note: test concentration not given here. To be noted: A549 miR-34 inducible, Hoechst nuclei count, 48 h.
Setting [1] is: stronger effect = lower value, cell number ratio, induced over uninduced.
Where [2] appears, read: measured here: relative caspase fold change +Dox/-Dox.
The mark [3] stands for this setting: measured here: total cells with miR-34 induction, stronger effect = lower value.
Setting [4] is: measured here: total cells without miR-34 induction.

Structures are written as SMILES. Values joined by “and” are separate entries in the source; they are usually repeats but may differ in a detail not shown here. Equal entries are not always repeated. Active and inactive are the calls of the source.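 Rule for the calls: active = compounds whose cell count with miR-34 switched on is under 0.7 times the count with it off; inactive = the rest.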

Consider `CCCCC[C@@H](O)/C=C/[C@@H]1[C@@H](C/C=C\CCCC(=O)O)[C@@H](O)C[C@H]1O`, for which the fold change by setting is: under setting [1], 0.977 (inactive); under setting [2], 1.24. Also, the cell count by setting is: under setting [3], 5960; under setting [4], 6100.
Take `C1CCC(NC(=NC2C3CC4CC(C3)CC2C4)N2CCOCC2)CC1` (stereo unspecified): the fold change is 1.04 (inactive) under setting [1] and 1.05 under setting [2]. The cell count was found to be 5720 under setting [3] and 5520 under setting [4].
As to `O=C(O)CCC/C=C\C[C@@H]1[C@@H](/C=C/[C@@H](O)C2CCCCC2)[C@H](O)C[C@@H]1O`, the fold change under setting [1] was 0.938 (inactive) and the fold change under setting [2] stood at 1.34. In addition, the cell count is, setting by setting: under setting [3], 5910; under setting [4], 6300.
The corresponding values for `C=C(C)[C@@H]1CCC(C)=C[C@H]1c1c(O)cc(C)cc1O` are 0.94 (inactive), 1.01, 5290 and 5630.
Consider `CCCCC[C@H](O)/C=C/[C@@H]1[C@@H](C/C=C\CCCC(=O)NCC)[C@@H](O)C[C@H]1O`, for which the fold change under setting [1] was 0.749 (inactive) and the fold change under setting [2] was 1.63. Besides, the cell count under setting [3] turned out to be 5570 and the cell count under setting [4] was found to be 7440.
For `CCCCC[C@H](O)/C=C/[C@@H]1[C@@H](C/C=C\CCCC(=O)NCCO)[C@@H](O)C[C@@H]1O`, the fold change is 0.916 (inactive) under setting [1] and 1.36 under setting [2]. Also, the cell count by setting is: under setting [3], 5800; under setting [4], 6330.
Regarding `O=C(O)c1ccc2c(c1)CCCC2`, the fold change by setting is: under setting [1], 0.93 (inactive); under setting [2], 0.342. For the same compound, the cell count runs as follows: under setting [3], 5260; under setting [4], 5660.
As for `CCCCCC1OC(O)CC1SC[C@H](NC(C)=O)C(=O)O` (stereo partly specified), the fold change under setting [1] was 0.93 (inactive) and the fold change under setting [2] worked out at 1.14. For the same compound, the cell count was found to be 5580 under setting [3] and 6010 under setting [4].
Regarding `COc1ccc(C2=N[C@@H](c3ccc(Cl)cc3)[C@@H](c3ccc(Cl)cc3)N2C(=O)N2CCNC(=O)C2)c(OC(C)C)c1`, the fold change is 1.1 (inactive) under setting [1] and 0.974 under setting [2]. Moreover, the cell count came to 4290 under setting [3] and 3920 under setting [4].
For the compound `COc1ccc(/C=C/c2cc(O)cc(O)c2)cc1O`, the fold change by setting is: under setting [1], 0.915 (inactive); under setting [2], 0.703. The cell count by setting is: under setting [3], 5710; under setting [4], 6250.
The matching figures for `C=C(N)N[C@@H](CCC(=O)O)C(=O)O`: 0.873 (inactive), 0.849, 8430 and 9660.
As to `CCCCCCCCCCCCCCCCOC[C@H](COP(=O)([O-])OCC[N+](C)(C)C)OC`, the fold change under setting [1] is 0.789 (inactive) and the fold change under setting [2] came to 1.27. The cell count was found to be 5780 under setting [3] and 7330 under setting [4].
On to `CCCCCCCCCCCCCCCCCCCCCCC(=O)OCC`, for which the fold change reads like this: under setting [1], 0.908 (inactive); under setting [2], 0.513. Further, the cell count reads like this: under setting [3], 4740; under setting [4], 5220.
Take `CCOC(=O)c1ccc(N=Nc2ccc(O)c(CC(=O)O)c2)cc1`: the fold change was 0.95 (inactive) under setting [1] and 0.801 under setting [2]. Besides, the cell count by setting is: under setting [3], 6160; under setting [4], 6490.
Take `CCCCC[C@H](O)/C=C/[C@H]1CCC(=O)[C@@H]1C/C=C\CCCC(=O)O`: the fold change by setting is: under setting [1], 0.932 (inactive); under setting [2], 1.35. Besides, the cell count is 6060 under setting [3] and 6510 under setting [4].
Regarding `O=C(O)CCC/C=C\C[C@@H]1[C@@H](/C=C/[C@H](O)COc2cccc(C(F)(F)F)c2)[C@H](O)C[C@@H]1O`, the fold change runs as follows: under setting [1], 1.06 (inactive); under setting [2], 0.987. This compound had a cell count under setting [3] of 6230 and a cell count under setting [4] of 5890.
Regarding `CC(C)=CCC/C(C)=C/CC/C(C)=C/CSc1ccccc1C(N)=O`, the fold change is 0.994 (inactive) under setting [1] and 0.741 under setting [2]. The cell count by setting is: under setting [3], 5740; under setting [4], 5780.
The corresponding values for `CC/C=C\C/C=C\C/C=C\C/C=C\C/C=C\C/C=C\CCC(=O)NCCO` are 0.934 (inactive), 0.411, 5920 and 6340.
As to `C=C1O[C@@](CO)(n2cnc3c(N)ncnc32)[C@H](O)[C@@H]1O`, the fold change under setting [1] is 0.941 (inactive) and the fold change under setting [2] was 1.1. The cell count by setting is: under setting [3], 4870; under setting [4], 5180.
In the case of `CCCCC[C@H](O)/C=C/[C@H]1C(=O)C[C@H](O)[C@@H]1C/C=C\CCCC(=O)OC`, the fold change under setting [1] was 0.892 (inactive) and the fold change under setting [2] is 0.761. This compound also came in with a cell count under setting [3] of 5010 and a cell count under setting [4] of 5620.
Regarding `C[C@@H]1C[C@H]2O[C@@H]2/C=C\C=C\C(=O)Cc2c(Cl)c(O)cc(O)c2C(=O)O1`, the fold change reads like this: under setting [1], 1.01 (inactive); under setting [2], 1.3. Moreover, the cell count under setting [3] was 2240 and the cell count under setting [4] is 2220.
The corresponding values for `CCCCC[C@@H](O)/C=C/[C@H]1C[C@H]2C[C@@H]([C@@H]1C/C=C\CCCC(=O)O)C2(C)C` are 0.917 (inactive), 0.452, 5480 and 5970.
Consider `CCCCC/C=C\C/C=C\C/C=C\C/C=C\CCCC(=O)O[C@H](COCCCCCCCCCCCCCCCC)COP(=O)([O-])OCC[N+](C)(C)C`, for which the fold change was 0.94 (inactive) and 0.936 (inactive) under setting [1]; 1.77 and 0.976 under setting [2]. Besides, the cell count is 5550 and 5760 under setting [3]; 5910 and 6160 under setting [4].
On to `CCCCCCCCCCCCCC(=O)O`, for which the fold change is, setting by setting: under setting [1], 1.04 (inactive); under setting [2], 1.03. Moreover, the cell count under setting [3] turned out to be 6710 and the cell count under setting [4] was 6460.
As to `CC(C)Oc1ccc(C(=O)c2ccc(NC3=NCCN3)cc2)cc1`, the fold change under setting [1] is 1.07 (inactive) and the fold change under setting [2] was found to be 0.773. Besides, the cell count is, setting by setting: under setting [3], 6020; under setting [4], 5650.
For the compound `CCCCCCCCCCCCCCCC(=O)NC(CO)CO`, the fold change under setting [1] is 0.966 (inactive) and the fold change under setting [2] worked out at 0.974. The cell count runs as follows: under setting [3], 5260; under setting [4], 5440.
In the case of `c1ccc([B-]2(c3ccccc3)[NH2+]CCO2)cc1`, the fold change reads like this: under setting [1], 0.926 (inactive); under setting [2], 1.45. Further, the cell count stood at 3950 under setting [3] and 4260 under setting [4].
The corresponding values for `CCCCC[C@H](O)/C=C/[C@@H]1[C@@H](C/C=C\CCCC(=O)NC(CO)CO)[C@@H](O)C[C@H]1O` are 1.01 (inactive), 1.3, 6050 and 5980.
Regarding `O=P(O)(O)OC1C(O)C(OP(=O)(O)O)C(O)C(OP(=O)(O)O)C1O` (stereo unspecified), the fold change is, setting by setting: under setting [1], 0.967 (inactive); under setting [2], 0.962. For the same compound, the cell count by setting is: under setting [3], 5750; under setting [4], 5950.
